Compound activity from PubChem BioAssay.
NadD block = inhibitors of Staphylococcus aureus NadD; purified NadD enzyme, colorimetric absorbance read-out; inhibition, % at 20 µM; 0.78% of 360,000 active; AID 602399; in the data active means inhibition above about 26%
GRIN3A LBD mod = modulators (binders) of human NR3A ligand-binding domain; NR3A LBD differential scanning fluorimetry, Tm shift; 0% = protein alone, 100% = glycine-bound protein; Tm shift relative to glycine control, % at 25 µM; 2.5% of 340,000 active;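 active means melting temperature shift of at least 10% of the positive control shift, at one fixed dose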
SKN-1 block = C. elegans SKN-1 inhibition | C. elegans VP596 Pgst-4::GFP/RFP ratio, acrylamide-induced, 24 h | inhibition, % at 21.8 µM | 0.49% of 360,000 active;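 active means interference check ratio from 0.5 to 1.5 plus GFP to RFP signal ratio inhibition reaching or exceeding a fixed threshold, cut at about 30% in these data, passing the limit was not always enough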
Vif inh = inhibitors of HIV Vif; 0.35% of 340,000 active; inhibition, % at 7.49 µM; HEK293T cells, Vif self-association by quenched fluorescence, imaging, 24 h; AID 602346; in the data active means inhibition above about 50%, passing the limit was not always enough
SMARCA2 activ = SMARCA2 function activation, primary screen; activation, % at 9.1 µM; MG213 cells, MMTV-luciferase reporter, dexamethasone, overnight; 1% of 370,000 active; in the data active means activation above about 7.8%
esBAF inh = inhibitors of esBAF chromatin remodeling in mouse ES cells. 2% of 350,000 active. Bmi1-luciferase knock-in reporter, 24 h; 100% = twice the neutral-well signal. AID 602393. reporter increase, % at 12.5 µM; in the data active means activation above about 40%;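 further: a rise in the Bmi1 reporter signal indicates esBAF inhibition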
NadD inh conf = confirmation of Staphylococcus aureus NadD inhibitors; shares compounds with NadD block; purified S. aureus NadD, colorimetric enzyme assay; inhibition, % at 20 µM; 13% of 2,000 active; AID 624309; in the data active means inhibition mostly above about 42%, no sharp cut-off; inactive means mostly below about 42%
Each line names hits and unclear results; the compound was inactive in the other large screens (follow-up assays come after a bar, where shown). Compounds with a hit are over-represented: about 5.2% of the library has one in this group of screens.

COc1cc(C#Cc2c(-c3cncn3C)n(C)c3ccc(-c4ccc5[nH]ccc5c4)cc23)cc(OC)c1	NadD block 35.0 | NadD inh conf inactive
CO[C@H]1CN(C)C(=O)c2cc(NC(C)=O)ccc2OC[C@@H](C)N(Cc2cccnc2)C[C@@H]1C	none (no result: NadD block, GRIN3A LBD mod, SKN-1 block, Vif inh, SMARCA2 activ)
O=C(C[C@@H]1C=C[C@@H](NC(=O)c2ccccc2)[C@H](CO)O1)NCc1ccncn1	none (no result: NadD block, GRIN3A LBD mod, SKN-1 block, Vif inh, SMARCA2 activ)
COc1ccc(NC(=O)N[C@@H]2CC[C@@H](CCNC(=O)c3cc(Cl)cc(Cl)c3)O[C@@H]2CO)cc1	none (no result: NadD block, GRIN3A LBD mod, SKN-1 block, Vif inh, SMARCA2 activ)
COc1ccc(NC(=O)Nc2cccc3c2O[C@@H](CN(C)Cc2ccc(Cl)c(Cl)c2)[C@@H](C)CN([C@@H](C)CO)C3=O)cc1	none (no result: NadD block, GRIN3A LBD mod, SKN-1 block, Vif inh, SMARCA2 activ)
O=[N+]([O-])c1nn(-c2ccc3c(c2)OCCO3)n(O)c1=NCCCO	none
COc1ccc(-c2cnc3c(c2)C(=O)N([C@H](C)CO)C[C@H](C)[C@@H](CN(C)C)O3)cc1	none (no result: NadD block, GRIN3A LBD mod, SKN-1 block, Vif inh, SMARCA2 activ)
CC(C)Nc1nc(NCCN2CCCC2)c2sc(-c3ccccc3)cc2n1	NadD block 34.5 (no result: GRIN3A LBD mod) | NadD inh conf inactive
COc1ccc(NC(=O)CN2CCN(C3c4ccccc4-c4ccccc43)CC2)c(OC)c1	none
CCOC(=O)C1CCN(c2c(NCc3ccc(C(=O)NCCOC)cc3)c(=O)c2=O)CC1	none
CCCCOc1cccc(C2/C(=C(\O)c3ccc4c(c3)OCCO4)C(=O)C(=O)N2CCN2CCOCC2)c1 (centres undefined)	NadD block 47 | NadD inh conf inactive
S=C(Nc1ccc(N2CCOCC2)cc1)Nc1ccc2nc(-c3ccco3)c(-c3ccco3)nc2c1	NadD block 42.1 | NadD inh conf inactive
COc1ccccc1-c1cnc2c(c1)C(=O)N([C@H](C)CO)C[C@H](C)[C@H](CN(C)C)O2	none (no result: NadD block, GRIN3A LBD mod, SKN-1 block, Vif inh, SMARCA2 activ)
CCOc1ccc(NC(=O)c2cccc(-n3cccc3)c2)cc1S(=O)(=O)N1CCOCC1	NadD block 32 (no result: GRIN3A LBD mod) | NadD inh conf inactive
CCOc1ccc2nc(N3C(=O)/C(=C/c4ccc(Cl)cc4)NC3=S)sc2c1	NadD block 48.7 (no result: esBAF inh) | NadD inh conf inactive
O=C(CNc1cccc2ccccc12)N/N=C/C(Br)=C/c1ccccc1	NadD block 45, GRIN3A LBD mod 16 | NadD inh conf inactive
COC(=O)c1sccc1NC(=O)Nc1ccc(C)cc1C	none
FC(F)(F)c1ccccc1Cc1c(-c2ccc(Cl)cc2)nc2c3ccccc3ccn12	NadD block 33 (no result: GRIN3A LBD mod, Vif inh, esBAF inh) | NadD inh conf inactive
COc1cc2c(cc1[N+](=O)[O-])-c1ccc([N+](=O)[O-])cc1C2=NNC(N)=S	NadD block 48.2 (no result: GRIN3A LBD mod, SMARCA2 activ) | NadD inh conf inactive
CC(C)C[C@@H](CN1CCCC1CN1C(=S)NC[C@@H]1Cc1ccccc1)N1C[C@H](Cc2ccc(O)cc2)N(CC2CCCCC2)C1=S (some centres undefined)	none (no result: GRIN3A LBD mod, Vif inh, esBAF inh)
Cc1nc(SCc2nc3ccc([N+](=O)[O-])cc3[nH]2)c2oc3ccccc3c2n1	NadD block 33.3 | NadD inh conf inactive
Cc1noc(C)c1NC(=O)Nc1cccc2c1O[C@@H](CN(C)S(=O)(=O)c1cn(C)cn1)[C@@H](C)CN([C@@H](C)CO)C2=O	none (no result: NadD block, GRIN3A LBD mod, SKN-1 block, Vif inh, SMARCA2 activ)
Cc1ccc(S(=O)(=O)N2CCCC(C(=O)Nc3c(C)n(C)n(-c4ccccc4)c3=O)C2)cc1 (centres undefined)	none (no result: NadD block, GRIN3A LBD mod, SKN-1 block, Vif inh, esBAF inh)
Cc1c(C)c2ccc(OCC(=O)NCc3ccccn3)cc2oc1=O	none
Cc1ccc(C)c(NC(=O)COC(=O)c2ccc(S(=O)(=O)N3CCCCC3)cc2)c1	NadD block 31.0 | NadD inh conf inactive
Oc1ccc(C[C@H]2CNC(=S)N2CC2CCCN2C[C@H](Cc2ccc(O)cc2)N2C[C@H](Cc3ccccc3)N(CC3CCCCCC3)C2=S)cc1 (some centres undefined)	NadD block 45, GRIN3A LBD mod 20 | NadD inh conf inactive
Cc1nn(-c2ccc(Cl)cc2)c(Cl)c1/C=N/NC(=O)c1ccc(NS(=O)(=O)c2cccs2)cc1	NadD block 41, GRIN3A LBD mod 14 | NadD inh conf 63
